# Measured values as given in PubChem BioAssay (EPA / NIEHS).
# Results filed as inconclusive are left out. Activity calls are given as the source filed them. Rule for the calls: active = hit-call score of the fitted dose curve at least 0.9, where 1 is the maximum; inconclusive = response in the unintended direction; inactive = score below 0.9.
# Target: Estrogen receptor (Homo sapiens) (UniProt P03372)
# Assay: CCTE_Deisenroth_AIME_384WELL_LUC_Active: CCTE's 384-well Estrogen Receptor Transactivation Assay with AIME metabolic competence (ERTA luciferase; metabolism positive), Deisenroth Lab (AID 2284030)
# Protocol: CCTE_Deisenroth_AIME_384WELL (AIME metabolism assay) is a cell-based, single-readout assay that uses VM7Luc4E2, a human mammary gland/breast cell line, with measurements taken at 24 hour after chemical dosing in a 384-well plate.CCTE_Deisenroth_AIME_384WELL_LUC_Active is one of four assay components measured or calculated from the CCTE_Deisenroth_AIME_384WELL assay. It is designed to make measurements of luciferase induction, a form of inducible reporter, as detected with bioluminescence signals by luciferase-coupled ATP quantitation technology.CCTE_Deisenroth_AIME_384WELL_LUC_Active is a component of the CCTE_Deisenroth_AIME_384WELL assay that measures the effect of retroftting the VM7Luc ERTA assay with the Alginate Immobolization of Metabolic Enzymes (AIME) metabolism method. AIME is optimized to impart phase I hepatic metabolism using phenobarbital/beta-naphthoflavone induced hepatic S9 from male Sprague Dawley rats. Parent chemicals are incubated for 2 hours in the AIME assay prior to transfer to the VM7Luc ERTA assay plate. […] This endpoint evaluates reporter induction in metabolism positive mode. Using a type of inducible reporter in VM7Luc cells, gain-of-signal activity can be used to understand changes in the reporter gene as they relate to xenobiotic metabolism and the gene ESR1. This assay endpoint, CCTE_Deisenroth_AIME_384WELL_LUC_Active, was analyzed in the positive analysis fitting direction relative to 17beta-estradiol as the positive control in the ERTA assay. To generalize the intended target to other relatable targets, this assay endpoint is annotated to the nuclear receptor intended target family, where the subfamily is steroidal.
# The AIME procedure consists of a preparative "pre-stamping" step using a barium chloride/poly-L-lysine (PLL) solution followed by "stamping" the lid in alginate-hepatic S9 (metabolism positive) or alginate-water (metabolism negative) to form microspheres. Once stamping is completed, the AIME lids are placed in duplicate microplates (metabolism positive or negative) containing chemical solutions and incubated for two hours to facilitate metabolic reactions. The conditioned medium, containing parent chemical or metabolites, is then transferred to the cell-based VM7Luc Estrogen Receptor Transactivation Assay (ERTA) for 24 hours. A typical experimental design tests a 10-point concentration series (0.002 - 200 uM) for 8 compounds (96-well format)1 or 32 compounds (384-well format)2 in single technical replicate. AIME assay controls include trans-stilbene (bioactivated control) and ethylparaben (bioinactivated control). ERTA assay plate controls include 17-beta estradiol (positive control) and DMSO (solvent control). Experiments typically comprise a minimum of four experimental replicates (n=4).
# Chain of Estrogen receptor (Homo sapiens) (P03372 whole entry, looked up): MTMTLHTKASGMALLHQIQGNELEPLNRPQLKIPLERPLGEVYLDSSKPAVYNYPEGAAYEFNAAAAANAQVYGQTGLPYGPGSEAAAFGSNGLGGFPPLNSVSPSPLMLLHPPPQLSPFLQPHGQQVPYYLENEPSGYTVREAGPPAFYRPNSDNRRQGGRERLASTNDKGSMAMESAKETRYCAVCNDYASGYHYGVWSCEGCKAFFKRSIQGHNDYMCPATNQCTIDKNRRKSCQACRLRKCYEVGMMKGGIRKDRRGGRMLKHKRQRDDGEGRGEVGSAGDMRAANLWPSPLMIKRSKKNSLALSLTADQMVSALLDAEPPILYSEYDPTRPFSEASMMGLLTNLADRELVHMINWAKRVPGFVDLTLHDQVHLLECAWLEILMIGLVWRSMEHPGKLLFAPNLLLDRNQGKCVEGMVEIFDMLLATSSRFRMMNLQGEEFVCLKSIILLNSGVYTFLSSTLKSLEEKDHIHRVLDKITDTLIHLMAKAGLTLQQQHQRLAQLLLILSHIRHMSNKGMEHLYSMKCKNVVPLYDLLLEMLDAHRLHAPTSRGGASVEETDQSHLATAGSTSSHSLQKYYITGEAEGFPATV
Structure (SMILES),outcome,AC50
O=C(C=Cc1ccccc1)OCc1ccccc1,inactive,–
CCCCC(CC)CCC(CC(C)C)OS(=O)(=O)O (stereo not drawn),inactive,–
CCN(CCC#N)c1ccc(N=Nc2c(Cl)cc([N+](=O)[O-])cc2Cl)cc1,inactive,–
CO[Si](OC)(OC)c1ccccc1,inactive,–
CCCCCCCCCCOS(=O)(=O)O,inactive,–
CC1=NN(c2cc(S(=O)(=O)O)ccc2Cl)C(=O)C1N=Nc1ccccc1 (stereo not drawn),inactive,–
O=C1CCCC1,inactive,–
Cc1ccc(C(C)c2ccc(C)c(C)c2)cc1C,–,16 µM (active)
C=CC(=O)NC(C)(C)CS(=O)(=O)O,inactive,–
C=C1C2CCC(C2)C1(C)C (stereo not drawn),inactive,–
CCOC(=O)CC,inactive,–
O=C1C(N(CO)C(=O)NCO)N(CO)C(=O)N1CO (stereo not drawn),inactive,–
O=C(C(Cl)Cl)N1CCOC12CCCCC2,inactive,–
CCCCCc1ccc(Cl)cc1,inactive,–
NC(CO)(CO)CO,inactive,–
OC1CCCC1,inactive,–
O=c1cc(-c2ccccc2)oc2ccccc12,–,45.6 µM (active)
O=S(=O)(O)c1ccccc1C=Cc1ccc(-c2ccc(C=Cc3ccccc3S(=O)(=O)O)cc2)cc1,inactive,–
O=C(c1ccccc1)C1CCC1,inactive,–
CCCCC/C=C\CCC=O,inactive,–
O=S1(=O)OC(c2ccc(O)cc2)(c2ccc(O)cc2)c2ccccc21,inactive,–
CC=C1CC2C=CC1C2 (stereo not drawn),inactive,–
CC(=O)OC(C)C,inactive,–
